CYP2C9 inhib: inhibitors of human CYP2C9. P11712. CYP2C9 Supersomes, luciferin-H conversion, luminescence. inhibition, % at 5 µM. 96,000 compounds, 20% hits. AID 777;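 active = blocking of liver enzyme CYP2C9 beyond about 50% at 5 µM, limit read from the data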
E-sel TNF inh: blocks E-selectin expression induced by TNF alpha. HUVEC TNFa-induced E-selectin immunofluorescence, high content. inhibition, % at 2 µM. 120,000 compounds, 0.71% hits. AID 1246;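 active = inhibition above the batch mean plus 3 SD, and confirmed as a hit on visual image review, cut at about 43% in these data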;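 note: 0% = TNF-stimulated DMSO wells and 100% = unstimulated control wells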
CYP2C19 activ: activators of human cytochrome P450 2C19. P33261. recombinant CYP2C19, luciferin-H EGE luminescence; active compounds read high; 0 = fully inhibited enzyme, 1 = untreated enzyme. activation factor at 5 µM. 96,000 tested, under 10 active;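 active = activation factor of at least 2 at 5 µM in the primary screen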;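 note: 0 = wells with 2.5 mM tranylcypromine and 1 = vehicle-only wells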
Target sequence (P33261 whole entry, looked up): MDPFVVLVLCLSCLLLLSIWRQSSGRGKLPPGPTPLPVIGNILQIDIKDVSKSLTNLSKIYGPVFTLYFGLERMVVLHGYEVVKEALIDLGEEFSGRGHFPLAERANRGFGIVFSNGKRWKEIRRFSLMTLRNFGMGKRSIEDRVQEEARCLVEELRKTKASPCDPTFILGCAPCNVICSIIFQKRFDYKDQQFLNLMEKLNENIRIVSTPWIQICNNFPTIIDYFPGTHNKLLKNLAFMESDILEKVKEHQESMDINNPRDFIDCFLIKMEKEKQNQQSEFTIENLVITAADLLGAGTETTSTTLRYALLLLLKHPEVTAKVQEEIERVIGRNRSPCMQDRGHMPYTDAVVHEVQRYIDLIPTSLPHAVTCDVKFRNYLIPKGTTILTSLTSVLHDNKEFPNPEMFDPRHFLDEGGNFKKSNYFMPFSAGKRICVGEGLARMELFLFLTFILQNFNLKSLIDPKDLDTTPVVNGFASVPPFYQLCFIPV
cytoskel mod: modifiers of cytoskeleton assembly. HUVEC TNFa F-actin phalloidin imaging, high content. inhibition, % at 2 µM. 91,000 compounds, 0.18% hits;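 active = inhibition above the batch mean plus 3 SD and confirmed as a hit by visual image inspection, cut at about 30% in these data, passing the limit was not always enough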
CYP2C19 inh: human CYP2C19 inhibition; P33261; CYP2C19 Supersomes, luciferin-H EGE luminescence, 30 min; 96,000 compounds, 21% hits; inhibition, % at 5 µM;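 active = CYP2C19 inhibition above a set limit at 5 µM in the primary screen, cut at about 50% in these data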;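 note: plate controls were negative control wells for no effect and 2.5 mM tranylcypromine positive control for full effect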
CYP2C9 act: activators of human CYP2C9; AID 1024; activation factor at 5 µM; 96,000 compounds, 1.4% hits; recombinant CYP2C9, luciferin-H conversion, luminescence; active compounds read high; factor 1 = untreated enzyme, 0 = blocked;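 active = activation factor of 2 or more for CYP2C9 at a 5 µM dose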;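 note: 0 = sulfaphenazole-blocked wells and 1 = vehicle-only wells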
The depositor's hits bear a star; nt = no result given. Rows were chosen to be rich in hits. Some 22% of all compounds tested hit in one or more screens of this group.

SMILES | CYP2C9 inhib | E-sel TNF inh | CYP2C19 activ | cytoskel mod | CYP2C19 inh | CYP2C9 act
Cc1csc(NC(=O)CCS(=O)(=O)c2ccc(Br)cc2)n1 | 85* | 4 | 0.6 | 6 | 42 | 0.1
COc1ccc(Cl)cc1-c1nc(SCC(=O)NC2CC2)n[nH]1 | nt | -41 | nt | nt | nt | nt
N#C/C(=C\c1ccc(Sc2ccccc2)o1)c1nc2ccccc2[nH]1 | nt | 8 | nt | nt | nt | nt
O=C1CC(SC(=NCc2ccc3c(c2)OCO3)Nc2ccccc2)C(=O)N1 (stereo not drawn) | 48 | nt | 0 | -14 | 96* | 0.5
CCOC(=O)c1cccc(NC(=O)CSc2nnc(C3CCCCC3)n2CC)c1 | 46 | -36 | 0.7 | nt | 26 | 0.5
COc1cc(CN2CCN(c3cccc(C)c3C)CC2)cc([N+](=O)[O-])c1O | nt | -40 | nt | nt | nt | nt
Cc1nc(NCCO)c2nnn(Cc3ccccc3F)c2n1 | 0 | -4 | 0.9 | -2 | 14 | 1
Cc1cc(NC(=O)c2cc3nc4c(c(C(F)(F)F)n3n2)CCc2ccccc2-4)no1 | 12 | nt | 0.9 | nt | 7 | 0.9
Cc1cc(Cl)ccc1NC(=O)CSc1nnc(Cc2cccs2)n1Cc1ccco1 | 49 | 0 | 0.4 | 6 | 61* | 0.5
O=Nc1c(O)n(Cc2ccc(Cl)c(Cl)c2)c2ccccc12 | 62* | 11 | 0.5 | 4 | 51* | 0.4
Cc1ccccc1Cn1nc(C)c(NC(=O)c2noc3c2CCCC3)c1C | 58* | 15 | 0.8 | -2 | 23 | 0.4
O=C1c2ccccc2C(=O)N1CCc1csc(-c2cccc(F)c2)n1 | 52* | nt | 0 | -18 | 100* | 0.5
COc1cc(Cl)c(C)cc1NC(=O)CSC | 15 | -15 | 0.5 | -8 | 52* | 0.9
Cc1ccc(-c2cc(-c3ccccc3[N+](=O)[O-])[nH]n2)c(O)c1 | 78* | -22 | 0.5 | -6 | 47 | 0.2
CCOc1ccc(-c2nnc(SCc3nnc(-c4ccccc4)o3)n2-c2ccccc2F)cc1 | 6 | 0 | 1 | 9 | 4 | 0.9
CCOC(=O)C1CCCN(C(=O)C2CCN(S(=O)(=O)c3cccs3)CC2)C1 (stereo not drawn) | 64* | 1 | 0.2 | 0 | 75* | 0.4
CCCC1(C(=O)OCC)NC(c2ccc(N(C)C)cc2)C2C(=O)N(c3ccccc3)C(=O)C21 (stereo not drawn) | nt | -9 | nt | 15 | nt | nt
COc1ccc2cc3c(N)nn(C(=O)C4CCC(C(C)(C)C)CC4)c3nc2c1 (stereo not drawn) | nt | -15 | nt | nt | nt | nt
CC(C)N(Cc1nc(-c2ccccc2)no1)C(=O)c1ccc2c(c1)OCO2 | 43 | 3 | 0.3 | -36 | 69* | 0.6
CC1CN=C(N(Cc2ccccc2)C(=O)Nc2ccccc2)S1 (stereo not drawn) | 47 | -37 | 0.8 | 13 | 18 | 0.5
Cc1cc(C)n2c(Nc3ccc4c(c3)OCCO4)c(-c3ccco3)nc2n1 | 62* | 1 | 0.7 | -4 | 31 | 0.4
Cc1nc(C)n(C(=O)N(c2ccccc2)c2ccccc2)n1 | 22 | 6 | 0.6 | 2 | 43 | 0.8
c1ccc(Sc2nc(N3CCCCC3)nc(N3CCCCC3)n2)nc1 | 33 | 8 | 0.9 | -12 | 10 | 0.7
CC(=O)c1cn(CCCCCCCn2cc(C(C)=O)c(=O)[nH]c2=O)c(=O)[nH]c1=O | nt | -9 | nt | nt | nt | nt
O=C(C1CCCO1)N1CCN(C(c2ccccc2)c2ccccc2)CC1 (stereo not drawn) | 3 | -17 | 1.1 | -23 | -11 | 1
SMILES | CYP2C9 inhib | E-sel TNF inh | CYP2C19 activ | cytoskel mod | CYP2C19 inh | CYP2C9 act
CCCn1c(SCC(=O)c2cc(OC)ccc2OC)nnc1C(C)C | 16 | 12 | 0.1 | -10 | 92* | 0.8
CCC(=O)Nc1cccc(-n2nnnc2SCC(=O)NCc2ccco2)c1 | -132 | nt | 0.4 | -15 | 58* | 2.3*
Cc1cc(C)n2nc(C(=O)Nc3nnc(C4CC4)s3)nc2n1 | 2 | -18 | 1.1 | -6 | -7 | 1
COC(=O)c1c(C)oc2ccc(NS(=O)(=O)c3cc(OC)ccc3OC)cc12 | 15 | -22 | 1 | -4 | 4 | 0.8
O=C(NC(=S)Nc1cccc(Cl)c1N1CCCCC1)c1ccco1 | 36 | -4 | 0.9 | -6 | 6 | 0.6
CCOc1ccc(NC(=O)Cn2nnc(C(=O)NCc3ccccc3OC)c2N)cc1 | -113 | nt | 0.9 | -18 | 12 | 2.1*
CCn1c2ccccc2c2cc(NC(=O)COC(=O)C3CCC(=O)N3)ccc21 (stereo not drawn) | -107 | -17 | 0.7 | nt | 27 | 2.1*

Source: PubChem BioAssay
